# The list is not random: actives were taken first. Their share in the collection is about 19%.
# DT40 TDP1 no CPT – qHTS for Inhibitors of human tyrosyl-DNA phosphodiesterase 1 (TDP1): qHTS in cells in absence of CPT; DT40 Tdp1-/- hTDP1 cells, no CPT, ATP luminescence, 48 h; Potency, µM (series often up to 46.2 µM), for the others: top-dose activity change, negative = growth inhibition, actives largely listed as inhibitors; 420,000 compounds, 15% hits; AID 686978, 2013; further: potency means the concentration at half of the fitted maximal effect; nearly all actives have a fitted effect of over 55% in size
#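 DT40 Tdp1-/-;hTDP1 cells, no CPT (DMSO vehicle only), 400 cells/well; compounds pin-transferred; ≥48 hr, 37 °C; CellTiter-Glo 30 min RT dark, luminescence read.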
# HT1080NT lethal – kills 2HG-producing HT-1080-NT fibrosarcoma cells. HT-1080-NT fibrosarcoma viability, CellTiter-Glo ATP luminescence, 48 h. Potency, µM (series often up to 46.1 µM), without a hit: top-dose activity, negative = less viability, usual class: cytotoxic. 360,000 compounds, 1.6% hits;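 further: NT is the 2HG producing partner of a matched IDH1 knockdown line; potency means the concentration at half of the fitted maximal effect; 0% = DMSO-treated cells and -100% = media-only wells without cells; nearly all actives have a fitted effect of over 55% in size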
#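 750 cells/well, RPMI + 5% FBS; 2 h settle, compound pin-transfer, 48 h at 37 degrees C. CellTiter-Glo 10 min RT, luminescence. Normalized to DMSO and media-only wells.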
# HT1080 IDH1KD tx – toxicity to HT-1080 IDH1 knockdown cells (counter line) | AID 686971 | 360,000 compounds, 2% hits | Potency, µM (doses to about 46.1 µM), inactives show at the highest dose activity, negative = toxicity, most hits filed as cytotoxic | HT-1080 IDH1 knockdown viability, ATP luminescence, 48 h;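 further: potency means the concentration at half of the fitted maximal effect; 0% = DMSO wells and -100% = cell-free medium wells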
#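 Viability of IDH1-knockdown HT-1080 fibrosarcoma cells was assessed by CellTiter-Glo after 48 h at 37 °C with titrated compound; concentration-effect curves were classified by fit quality and response size.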
# TDP1 cell CPT – DT40-hTDP1 cell growth loss with CPT; Potency, µM (series often up to 46.2 µM), for inactives: at the top dose activity change, negative = growth inhibition, most hits filed as inhibitors; 420,000 compounds, 12% hits; chicken DT40 Tdp1-/-;hTDP1 cells + 20 nM CPT, ATP luminescence, 48 h; AID 686979; further: potency means the concentration at half of the fitted maximal effect; nearly all actives have a fitted effect of over 55% in size
#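 Chicken DT40 Tdp1-/- cells stably complemented with human TDP1 were seeded at 400 cells/well in medium containing 20 nM camptothecin, exposed to pin-transferred compounds, and grown at 37 °C for at least 48 hr. Viability was read as ATP luminescence.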
# IL-1B inflam inh – inhibitors of inflammasome signaling (IL-1 beta secretion) | 360,000 compounds, 4.7% hits | activity change, % at 57.5 µM | THP-1 LPS/ATP IL-1B secretion, AlphaLISA, 16 h; active compounds read low; in the data active means activity change below about -50%; inconclusive means mostly about -30% to -49%
#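 Secreted IL-1B measured by AlphaLISA bead assay after 16 h compound exposure of THP-1 cells; compounds (final up to 57.5 uM) added 1 h before LPS (250 ng/mL) and ATP (1.25 mM) stimulation; lower signal means less secretion.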
# * marks the source's active call; other numbers are inactive results; ? = inconclusive; . = no result shown; [ ] = remark or other dose. Unless noted, the call rests on the fitted dose curve; in most records, active means well fitted curve in the direction sought with a large enough effect; inconclusive means small, poorly fitted or top-dose-only effect, or another doubt; inactive means no such curve, though single readings can be large; an effect the other way counts as inactive or inconclusive. Unless noted, on the % scale 0 is the no-effect control and ±100 the full control effect.
SMILES,DT40 TDP1 no CPT,HT1080NT lethal,HT1080 IDH1KD tx,TDP1 cell CPT,IL-1B inflam inh
CCOc1ccc(N/C(SCc2cccc([N+](=O)[O-])c2)=C(/C#N)C(N)=O)cc1,20.6µM*,-20.1%,?,?,-73.4*
CN(C)c1ccc(/C=N/NC(=O)c2ccccc2)cc1,?,?,?,?,-5.1
CCOc1ccccc1C(=O)Nc1ccc(NC(=O)c2ccccc2)cc1,-8.6%,8.1%,13.5%,-12.5%,4.7
O=S(=O)(Nc1ccc2cn[nH]c2c1)c1ccc(Cl)s1,-0.8%,-1.5%,-29.7%,1.9%,39.3
CCOC(=O)c1c(NC(=O)c2c(C(=O)O)cccc2[N+](=O)[O-])sc2c1CCCC2,?,-0.7%,0.1%,?,-10.0
COc1ccc(-c2ccc(CN3C(C(C)C)C(=O)N(Cc4cn(Cc5ccco5)nn4)CCS3(=O)=O)cc2)cc1 (stereo unspecified),20.6µM*,-14.4%,-29.1%,?,-0.1
COc1ccc(-c2coc3c(C(=O)NCC4CCOCC4)cccc23)c(C)c1,10.3µM*,?,-15.3%,10.3µM*,-22.4
COc1ccc(N2CCN(CCCNC(=O)c3cc(Nc4ccc(OC)cc4OC)nc4ccccc34)CC2)cc1,20.6µM*,.,.,23.1µM*,.
COc1ccccc1-c1cc(C(=O)N/N=C\c2cn(C)nc2C)c2ccccc2n1,13µM*,0.0%,7.4%,?,0.6
COc1ccc(NC(=O)CCCSc2nc(-c3ccco3)cc(C(F)(F)F)n2)cc1,?,.,.,-17.0%,.
NS(=O)(=O)c1ccc(CCNC(=O)c2cccnc2)cc1,-21.2%,0.4%,5.5%,-19.2%,-0.6
O=C(CSc1nc2ccccc2s1)N1CCCCC1,-11.1%,-11.7%,17.2%,-4.2%,11.9
FC(F)(F)c1nnc2ccc(Sc3ccccn3)nn12,-1.2%,1.9%,2.4%,-1.7%,-9.9
Cc1ccc(-n2nc(C(=O)N3CCCCC3C)c(=O)n(C)c2=O)cc1 (stereo unspecified),-6.9%,.,.,-13.9%,.
COc1cc(C(=O)N(c2ccc(C)c(C)c2)C2C=CS(=O)(=O)C2)cc(OC)c1OC (stereo unspecified),?,5.2%,6.8%,?,-2.4
CC1CCN(S(=O)(=O)c2ccc3c(ccc(=O)n3CC(=O)NCc3ccccc3Cl)c2)CC1,?,.,.,18.4µM*,.
O=C(NCc1cc2ccccc2[nH]1)c1ccccc1F,-5.0%,-8.6%,0.6%,-19.1%,-63.7*
CN1CCc2c(OCC(=O)N3N=C(c4cccs4)CC3c3ccc(F)cc3)cccc2C1=O (stereo unspecified),29.1µM*,23.1µM*,?,11.6µM*,-66.9*
CCOC(=O)C1CCN(CCC(=O)Nc2ccc(OC)cc2)CC1,0.6%,.,.,8.7%,.
Cc1ccc(NC(=O)C2CCC(CNC(=O)[C@@H]3Cc4ccccc4CN3)CC2)c(C)c1 (stereo partly specified),3.7%,-28.9%,-23.1%,-12.9%,23.0
COC(=O)c1ccc2c(c1)C(C)(C)C(/C=C/c1ccc(O)cc1)=[N+]2C,2.82µM*,5.01µM*,2.82µM*,2.51µM*,-91.7*
C/C(=N\Nc1nc2c(s1)CCCC2)c1ccc(Cl)cc1,8.2µM*,23.1µM*,23.1µM*,13µM*,-55.5*
COn1c(-c2ccccc2)nc2c1CCc1c-2no[n+]1[O-],?,-1.3%,-10.7%[9.24 µM],?,-63.4*
CN(CC(=O)Nc1cccc(F)c1)C(=O)c1ccc(N2CCCC2)c([N+](=O)[O-])c1,16.4µM*,-1.9%,-19.7%,16.4µM*,-13.6
COc1ccc(NC(=O)c2oc3ccccc3c2NC(=O)c2cc(=O)c3c(C)cc(C)cc3o2)cc1,2.91µM*,.,.,?,.
SMILES,DT40 TDP1 no CPT,HT1080NT lethal,HT1080 IDH1KD tx,TDP1 cell CPT,IL-1B inflam inh
CCOc1ccc(CCNC(=O)CSCc2nc(-c3cccc(C)c3)oc2C)cc1OCC,13µM*,.,.,?,.
CC[C@@H]1C=C(C(=O)O)[C@H](c2cccc(C)c2)N1S(=O)(=O)c1ccc(C)cc1,15.5%,5.8%,3.4%,-2.4%,32.5
Cc1cc(=O)oc2cc(OCC(=O)Nc3c(C(C)C)cccc3C(C)C)ccc12,13µM*,.,.,?,.
Cc1ccc(-n2ncc(C(=O)Nc3ccc4c(c3)OCCO4)c2C2CCN(C(=O)OC(C)(C)C)CC2)cc1,20.6µM*,.,.,20.6µM*,.
Cc1ccc2nc(-c3ccc(NC(=O)C(F)(F)F)cc3)sc2c1,?,.,.,-18.2%,.
CN(C(=S)Nc1ccccc1F)C1(c2ccccc2Cl)CCCCC1=O (stereo unspecified),-7.4%,6.0%,-5.4%,-7.3%,-1.3
Cc1cccc(-n2cnc3cc(C(=O)NCC4CCCO4)ccc32)c1 (stereo unspecified),7.31µM*,?,?,9.2µM*,?
COc1cc(OC)cc(C(=O)NNC(=O)c2cc(S(=O)(=O)N3CCOCC3)ccc2F)c1,3.5%,-2.3%,?,3.7%,11.2
COc1ccccc1CCNC(=O)C1CCN(c2nc3ccccc3nc2C(F)(F)F)CC1,7.31µM*,.,.,16.4µM*,.
COc1ccccc1Nc1ncnc2ccccc12,-3.6%,7.1%,8.9%,?,19.3
COc1ccc(C(=O)N2CCC3(CCN(C(=O)Nc4cccc(F)c4)CC3)CC2)cc1,?,.,.,-24.9%,.
Cc1ccc(C(=O)NNC(=O)COC(=O)COc2ccccc2C#N)cc1,-8.6%,11.4%,6.0%,1.7%,18.2
Cc1cc(C)n(-c2nnc(NCc3ccc(Cl)cc3)nn2)n1,?,-15.2%,-28.0%,-14.0%,20.3
CSc1nc(NC2CCCC2)c([N+](=O)[O-])c(NC2CCCC2)n1,-5.3%,.,.,2.8%,.
Cn1c(=O)c2c(-c3ccccc3)n(-c3ccccc3)cc2n(C)c1=O,4.61µM*,5.0%,-5.7%,3.66µM*,22.1
Cc1c(Cl)cccc1N=C1SCCN1C(=O)CN1C(=O)NC2(CCCC2)C1=O,18.4µM*,-11.3%,?,?,-14.4
Cc1ccc2c(c1)c1c(n2CC(O)Cn2ccnc2C)C(=O)CCC1 (stereo unspecified),?,-15.9%,-2.7%,?,-7.9
